This passage reports Potency and outcome results from PubChem BioAssay (Tox21).

Unmarked numbers belong to inactive results. Records with an inconclusive call do not appear. Activity calls are given as the source filed them. Unless noted, the call rests on the fitted dose curve.

Assay [1] in a line: Nuclear factor erythroid 2-related factor 2/antioxidant responsive element (Nrf2/ARE) small molecule agonists: qHTS cell viability counter screen in human keratinocytes (AID 1919968; active means well fitted curve in the direction sought with a large enough effect in the repeat runs; an effect the other way counts as inactive or inconclusive; further: nearly all actives have a fitted effect of over 55% in size). Put shortly: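 Parallel cytotoxicity read: KeratinoSens HaCaT cells, compound treatment 23 h, viability by CellTiter-Fluor fluorescence 1 h post-reagent.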
A general note: qHTS replaces the single test concentration by a dilution series.

Assay [2] can be described thus: Nuclear factor erythroid 2-related factor 2/antioxidant responsive element (Nrf2/ARE) small molecule agonists: luciferase reporter gene qHTS assay in human keratinocytes (AID 1919969). Further: nearly all actives have a fitted effect of over 35% in size. Further: potency means the concentration at half of the fitted maximal effect.
For assay [3], the target named is Gonadotropin-releasing hormone receptor (Homo sapiens) (UniProt P30968). The assay can be described thus: Human gonadotropin-releasing hormone receptor (GnRHR) small molecule agonists, calcium flux assay in GnRHR-HEK293 cells (AID 1920063). Further: nearly all actives have a fitted effect of over 35% in size. Put shortly: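 Calcium flux, agonist mode, human GnRHR stably integrated in HEK293; dye 1 h at 37 C before compound; Ex/Em=480/540 kinetic read, 3 min; 15 concentrations, triplicate.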
Gonadotropin-releasing hormone receptor (Homo sapiens), sequence (P30968 whole entry, looked up): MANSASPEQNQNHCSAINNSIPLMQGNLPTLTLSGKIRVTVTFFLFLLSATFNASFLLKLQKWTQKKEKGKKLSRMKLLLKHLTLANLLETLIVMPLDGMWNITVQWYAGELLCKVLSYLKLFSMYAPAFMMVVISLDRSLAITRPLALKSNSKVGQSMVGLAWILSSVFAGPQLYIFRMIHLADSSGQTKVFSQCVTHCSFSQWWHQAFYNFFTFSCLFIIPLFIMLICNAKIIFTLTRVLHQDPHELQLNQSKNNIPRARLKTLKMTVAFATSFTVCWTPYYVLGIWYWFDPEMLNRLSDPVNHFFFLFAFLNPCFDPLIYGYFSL

Assay [4] addresses KiSS-1 receptor (Homo sapiens) (UniProt Q969F8). As to the kind of experiment: Human kisspeptin (KISS1R) small molecule agonists, calcium flux assay in KISS1R-HEK293 cells (AID 1920064; active means well fitted curve in the direction sought with a large enough effect in the repeat runs; an effect the other way counts as inactive or inconclusive). Put shortly: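 Triplicate 15-concentration series were applied to dye-loaded human KISS1R HEK293 cells, and agonist-evoked calcium fluorescence was captured for 3 min.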
Assay [5] can be described thus: G protein-coupled receptor (GPCR) small molecule agonists, calcium flux assay: HEK293 wild type cell line counter screen (AID 1920065). Put shortly:
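Non-specific calcium responders were flagged by adding DMSO-dissolved compounds to dye-loaded cells and reading 480/540 nm fluorescence each second for 3 min; ATP served as positive control.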
On the technique in general: Calcium flux is commonly read through the fluorescence of an indicator in the cells.

Assay [6] in a line: p53 small molecule agonists, cell-based qHTS assay with human liver microsomes (AID 1963577).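 Further: p53 response element beta-lactamase reporter cells with liver microsomes plus NADPH.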 Put shortly:
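Metabolically competent format: test substances, human liver microsomes and NADPH (both 0.5 mg/mL final) incubated with p53RE-bla cells 16 h at 37 C. Beta-lactamase reporter signal then quantified by fluorescence.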

Assay [7] can be described thus: p53 small molecule agonists, cell-based qHTS assay with rat liver microsomes (AID 1963578). Put shortly: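 Each plate received p53RE-bla cells, then compound, then rat liver microsomes and NADPH (both 0.5 mg/mL final). Plates were held 16 h at 37 C, and beta-lactamase activity was detected with LiveBLAzer over 2 h.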
The nature of assay [8]: p53 small molecule agonists, cell-based qHTS assay with human liver microsomes: qHTS cell viability counter screen (AID 1963579). Further: nearly all actives have a fitted effect of over 45% in size. Put shortly:
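Tox21 library compounds, delivered from DMSO stocks, were tested on p53RE-bla cells together with 0.5 mg/mL human liver microsomes and 0.5 mg/mL NADPH (final) over 16 h at 37 C; CellTiter-Glo luminescence served as the cytotoxicity measure.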

The nature of assay [9]: p53 small molecule agonists, cell-based qHTS assay with rat liver microsomes: qHTS cell viability counter screen (AID 1963580). Further: nearly all actives have a fitted effect of over 45% in size. Put shortly:
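Cytotoxicity counter screen: intracellular ATP read by CellTiter-Glo luminescence in the p53 reporter wells. HCT-116 p53RE-bla cells were treated for 16 h at 37 C alongside rat liver microsomes and NADPH, each 0.5 mg/mL final.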

The nature of assay [10]: p53 small molecule agonists, cell-based qHTS assay: qHTS cell viability counter screen (AID 1963581). Further: nearly all actives have a fitted effect of over 45% in size. Put shortly:
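Multiplexed with the reporter read, a CellTiter-Glo step (30 min, room temperature) gauges ATP-based viability of HCT-116 p53RE-bla cells after 16 h compound incubation at 37 C.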

Assay [11] addresses 5-hydroxytryptamine receptor 2A (Homo sapiens) (UniProt P28223). The assay can be described thus: 5-hydroxytryptamine receptor 2A (HTR2A) small molecule antagonists, cell-based qHTS assay (AID 1963586). Further: nearly all actives have a fitted effect of over 45% in size. Further: potency means the concentration at half of the fitted maximal effect. Put shortly:
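CHO cells stably expressing human HTR2A were plated for 18 h at 37 C, then loaded with calcium dye for 1 h. Compounds were preincubated 5 min at room temperature before DOI (4 nM solution) was added. Kinetic fluorescence was read for 3 min.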

For assay [12] the target is unchanged. As to the kind of experiment: 5-hydroxytryptamine receptor 2A (HTR2A) small molecule agonists, cell-based qHTS assay (AID 1963587). Further: nearly all actives have a fitted effect of over 30% in size. Put shortly:
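Kinetic calcium-flux fluorescence (2 min, 1 sec intervals) after compound addition in agonist mode. HTR2A-CHO cells were cultured 18 h, then dye-loaded 1 h at 37 C.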

Assay [13] deals with Muscarinic acetylcholine receptor M1 (Homo sapiens) (UniProt P11229). The assay can be described thus: Cholinergic receptor muscarinic 1 (CHRM1) small molecule agonists, cell-based qHTS assay (AID 1963589). Further: nearly all actives have a fitted effect of over 35% in size. Put shortly:
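qHTS, 15-point titration, 3 independent runs: compounds pin-transferred onto dye-loaded CHRM1-CHO cells (human M1), calcium fluorescence followed every second to detect agonism.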

The nature of assay [14]: cAMP Responsive Elements (CRE) small molecule agonists, cell-based qHTS assay (AID 1963590). Put shortly:
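Quantitative HTS for CRE agonists: HEK 293T CRE-bla cells, overnight plating, 3 h compound incubation at 37 C/5% CO2, then 2 h room-temperature LiveBLAzer B/G FRET substrate loading.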

A short description of assay [15]: cAMP Responsive Elements (CRE) small molecule antagonists, cell-based qHTS assay (AID 1963591; active means well fitted inhibition curve with a large enough effect in the signal ratio in the repeat runs, not every such curve was filed as active; the % refers to the signal ratio). Put shortly: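 Fluorescence intensity from cleaved LiveBLAzer B/G substrate (2 h, room temperature) quantified CRE-bla activity in HEK 293T cells exposed 3 h to compound with 0.25 uM final NKH477.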
Assay [16] concerns the target Beta-2 adrenergic receptor (Homo sapiens) (UniProt P07550). The assay can be described thus: Adrenergic beta2 receptor (ADRB2) small molecule antagonists, cell-based qHTS assay (AID 1963592). Further: series mostly up to about 92 µM; nearly all actives have a fitted effect of over 50% in size. Put shortly:
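Assay format: CHO-ADRB2 cells, 18-20hr seeding at 37C/5% CO2, then compound plus 1nM isoproterenol agonist mix for 0.5hr RT. Homogeneous time-resolved fluorescence cAMP detection after 1hr, expressed as 665/615 nm ratio.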

In assay [17] the target is D(2) dopamine receptor (Homo sapiens) (UniProt P14416). The assay can be described thus: Dopamine D2 receptor (DRD2) small molecule agonists, cell-based qHTS assay (AID 1963594). Further: nearly all actives have a fitted effect of over 35% in size. Put shortly: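 cAMP accumulation in DRD2-HEK293 cells measured by HTRF after 1 h detection; compounds added 10 min before NKH477 (200nM […]) forskolin-analogue stimulation, 30 min at room temperature, with Ro20-1724 present at 0.1 mM final.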
D(2) dopamine receptor (Homo sapiens), sequence (P14416 whole entry, looked up): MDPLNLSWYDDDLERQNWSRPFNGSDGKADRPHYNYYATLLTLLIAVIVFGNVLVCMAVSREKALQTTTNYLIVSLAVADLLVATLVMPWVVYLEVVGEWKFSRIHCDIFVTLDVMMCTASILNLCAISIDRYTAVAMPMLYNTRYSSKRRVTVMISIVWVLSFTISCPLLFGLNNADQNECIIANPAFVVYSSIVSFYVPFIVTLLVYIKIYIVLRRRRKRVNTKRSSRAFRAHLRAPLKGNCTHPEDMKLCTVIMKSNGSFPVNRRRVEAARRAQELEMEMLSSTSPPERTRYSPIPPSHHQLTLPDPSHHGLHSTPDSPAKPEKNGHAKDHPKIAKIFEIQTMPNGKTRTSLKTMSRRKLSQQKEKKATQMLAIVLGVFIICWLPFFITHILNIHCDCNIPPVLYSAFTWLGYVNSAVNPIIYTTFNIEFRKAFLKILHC

The target is the same in assay [18]. As to the kind of experiment: Dopamine D2 receptor (DRD2) small molecule antagonists, cell-based qHTS assay (AID 1963595; active means well fitted inhibition curve with a large enough effect in the signal ratio in the repeat runs, with a control signal flat; the % refers to the signal ratio). Put shortly: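 Antagonism was scored as restored cAMP in HEK293-DRD2 cells. These cells were stimulated with 200 nM NKH477 and 12 nM quinpirole for 30 min at room temperature, in the presence of 0.1 mM Ro20-1724.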
For assay [19], the target named is Beta-2 adrenergic receptor (Homo sapiens) (UniProt P07550). As to the kind of experiment: Adrenergic beta2 receptor (ADRB2) small molecule agonists, cell-based qHTS assay (AID 1963593).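 Further: CHO cells stably overexpressing human ADRB2.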 Put shortly: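 CHO cells stably over-expressing ADRB2 were plated overnight at 37C, then dosed with compounds plus a stimulation mix containing 100uM IBMX and 25uM Ro-20-1724 for 0.5hr at room temperature. cAMP was measured by HTRF competition, 1hr.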
Beta-2 adrenergic receptor (Homo sapiens), sequence (P07550 whole entry, looked up): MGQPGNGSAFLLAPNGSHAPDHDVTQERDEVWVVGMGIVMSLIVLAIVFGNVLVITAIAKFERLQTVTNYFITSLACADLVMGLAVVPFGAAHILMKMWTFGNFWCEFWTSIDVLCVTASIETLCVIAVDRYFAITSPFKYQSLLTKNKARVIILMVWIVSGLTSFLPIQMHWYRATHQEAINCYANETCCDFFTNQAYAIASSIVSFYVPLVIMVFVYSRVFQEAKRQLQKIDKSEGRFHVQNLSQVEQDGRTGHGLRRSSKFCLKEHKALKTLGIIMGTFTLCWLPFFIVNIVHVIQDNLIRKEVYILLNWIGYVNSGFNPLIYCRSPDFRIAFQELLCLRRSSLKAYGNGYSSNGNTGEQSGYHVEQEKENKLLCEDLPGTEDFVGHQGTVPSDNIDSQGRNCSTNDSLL

5-hydroxytryptamine receptor 2A (Homo sapiens), sequence (P28223 whole entry, looked up): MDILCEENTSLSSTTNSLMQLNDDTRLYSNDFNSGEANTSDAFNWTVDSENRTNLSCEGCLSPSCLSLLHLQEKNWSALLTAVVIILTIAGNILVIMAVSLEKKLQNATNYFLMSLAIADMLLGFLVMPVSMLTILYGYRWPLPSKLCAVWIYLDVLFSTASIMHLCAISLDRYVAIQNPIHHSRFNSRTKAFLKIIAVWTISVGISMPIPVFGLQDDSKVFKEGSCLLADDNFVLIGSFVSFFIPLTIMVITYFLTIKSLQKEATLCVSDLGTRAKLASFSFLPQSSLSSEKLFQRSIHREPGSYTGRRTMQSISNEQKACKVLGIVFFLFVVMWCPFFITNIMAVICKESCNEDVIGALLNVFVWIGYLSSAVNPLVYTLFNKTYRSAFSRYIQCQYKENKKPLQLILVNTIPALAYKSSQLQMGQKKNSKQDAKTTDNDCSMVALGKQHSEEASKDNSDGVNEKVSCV
Muscarinic acetylcholine receptor M1 (Homo sapiens), sequence (P11229 whole entry, looked up): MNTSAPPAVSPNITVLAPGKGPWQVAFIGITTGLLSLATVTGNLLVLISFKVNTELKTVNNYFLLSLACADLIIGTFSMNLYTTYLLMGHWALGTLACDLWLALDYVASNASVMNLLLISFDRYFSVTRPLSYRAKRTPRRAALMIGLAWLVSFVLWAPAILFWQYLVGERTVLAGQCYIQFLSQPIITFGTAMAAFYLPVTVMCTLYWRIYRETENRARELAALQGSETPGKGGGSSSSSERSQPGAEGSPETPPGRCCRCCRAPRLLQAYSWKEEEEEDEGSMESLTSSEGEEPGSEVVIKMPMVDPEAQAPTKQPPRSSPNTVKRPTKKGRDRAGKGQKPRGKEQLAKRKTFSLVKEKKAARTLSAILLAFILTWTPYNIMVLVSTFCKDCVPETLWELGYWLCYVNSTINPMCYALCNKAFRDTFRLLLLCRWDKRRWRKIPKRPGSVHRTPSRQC
KiSS-1 receptor (Homo sapiens), sequence (Q969F8 whole entry, looked up): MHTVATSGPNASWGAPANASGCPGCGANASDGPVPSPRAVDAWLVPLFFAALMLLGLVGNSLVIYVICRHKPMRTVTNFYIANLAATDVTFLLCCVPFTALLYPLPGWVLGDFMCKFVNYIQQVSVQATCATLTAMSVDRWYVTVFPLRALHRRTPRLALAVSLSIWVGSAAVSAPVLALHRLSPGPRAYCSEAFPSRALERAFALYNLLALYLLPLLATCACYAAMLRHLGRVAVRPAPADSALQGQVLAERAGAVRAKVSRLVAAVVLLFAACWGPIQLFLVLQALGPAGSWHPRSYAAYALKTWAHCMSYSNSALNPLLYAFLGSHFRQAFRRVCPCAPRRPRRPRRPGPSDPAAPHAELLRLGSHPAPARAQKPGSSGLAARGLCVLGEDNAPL

Turning to `O=C1OC(=O)C2CCCCC12` (stereo unspecified), the Potency entry in assay [1], in assay [2], in [3], in assay [6], in assay [7] and in [8] was “inactive” in each case. Moreover, the Potency result in assay [9], in assay [10], in assay [11], in assay [12], in assay [13] and in [14] was “inactive” throughout. Further, the Potency entry in assay [15], in assay [16], in [17] and in assay [18] was “inactive” in each case. Further, the result in [4] and in assay [5] was inactive.

In the case of `C[C@]12CCC(=O)C=C1CC[C@@H]1[C@@H]2[C@@H](O)C[C@@]2(C)[C@H]1CC[C@]2(O)C(=O)COC(=O)CCC(=O)O`, the Potency entry in [1], in assay [2], in assay [3], in [6], in assay [7] and in [8] was “inactive” each time. For the same molecule, the Potency result in [9], in assay [10], in [11], in [12], in assay [13] and in assay [14] was “inactive” each time. For the same molecule, the Potency entry in assay [15], in assay [16], in assay [19], in assay [17] and in assay [18] was “inactive” in each case. Further, the outcome in [4] and in assay [5] was inactive.

For the molecule `O=C(O)CCCCCCC(=O)O`, the Potency result in assay [1], in assay [2], in assay [3], in assay [6], in assay [7] and in [8] was “inactive” in each case. The Potency result in assay [9], in [10], in assay [11], in [12], in assay [13] and in assay [14] was “inactive” throughout. Moreover, the Potency result in assay [15], in assay [16], in assay [19], in [17] and in [18] was “inactive” throughout. For the same molecule, the result in [4] and in [5] was inactive.

For the molecule `CC(C)=CCC/C(C)=C/C=N/O`, the Potency result in assay [1], in assay [2], in assay [3], in [6], in [7] and in [8] was “inactive” in each case. For the same molecule, the Potency result in assay [9], in assay [10], in [11], in [12], in [13] and in assay [16] was “inactive” each time. Moreover, the Potency entry in [18] was “inactive”. For the same molecule, the outcome in [4] and in assay [5] was inactive.

In the case of `CCNC(=O)N1CCN(CCCC(c2ccc(F)cc2)c2ccc(F)cc2)CC1`, the Potency result in assay [1], in [2], in assay [3], in assay [6], in assay [7] and in assay [8] was “inactive” each time. For the same molecule, the Potency entry in assay [9], in assay [10], in assay [12], in assay [13], in assay [14] and in assay [16] was “inactive” throughout. For the same molecule, the Potency result in assay [17] was “inactive”. In addition, the outcome in assay [4] and in [5] was inactive. In assay [11], the Potency was 230 nM (active).

For `CCCCC(CC)CN1C(=O)C2C3C=CC(C3)C2C1=O` (stereo unspecified), the Potency result in [1], in [3], in assay [6], in assay [7], in assay [8] and in [9] was “inactive” throughout. The Potency result in assay [10], in [11], in assay [12], in assay [13], in assay [16] and in assay [19] was “inactive” in each case. In addition, the Potency entry in assay [17] and in assay [18] was “inactive” each time. Moreover, the Potency in assay [2] was 54.5 µM (active). For the same molecule, the result in [4] and in [5] was inactive.

`O=C(O)c1ccccc1C(=O)Nc1ccc(S(=O)(=O)Nc2nccs2)cc1`: the Potency entry in assay [1], in [2], in assay [3], in assay [6], in [7] and in assay [8] was “inactive” in each case. Also, the Potency entry in assay [9], in assay [10], in assay [11], in assay [13], in assay [14] and in assay [15] was “inactive” throughout. Moreover, the Potency result in assay [16], in assay [19] and in assay [18] was “inactive” throughout. For the same molecule, the result in assay [4] and in assay [5] was inactive.
